This is part of a sample that, as a whole, favours compounds with a hit. Of some 83,000 tested, about 20% had one in any assay.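 The test compound was applied at a single concentration to cells in 96-well plates for 48 hours, and percent growth was recorded.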 Unmarked numbers belong to inactive results. How the source made its calls: active means growth percent below 10; inactive means the rest.
Tested on: HL-60(TB) leukemia
Assay: NCI-60 one-dose screen, 48 h (100 = growth as untreated, 0 = no growth, -100 = all killed)
Conditions: 10 µM unless noted

| SMILES | growth |
| --- | --- |
| O=c1nc(Nc2nc3ccccc3s2)[nH]c(=O)c2ccccc12 | 94.4% |
| O=C(Nc1cccc(Cl)c1)c1cc(N=Nc2ccc([N+](=O)[O-])cc2Cl)ccc1O | 38.2% |
| COc1cc2c(c(OC)c1OC)C(=O)CC(c1cccc(C(=O)Nc3ccc(C#N)cc3)c1)O2 (stereo not drawn) | 47% |
